Results: PubChem BioAssay (EPA / NIEHS)
Calls of active or inactive are those of the source. Rule for the calls: active = hit-call score of the fitted dose curve at least 0.9, where 1 is the maximum; inactive = score below 0.9.

Read-out: Lipase C (LIPC), LIPC (gene 3990)
Test: LTEA_HepaRG_LIPC: Life Technologies and Expression Analysis (LTEA) Assay for Lipase C (LIPC) using HepaRG (AID 2283514)
Conditions: mRNA level, 48 h; actives raise or lower the signal
Experimental: LTEA_HepaRG is a cell based, multiplexed-readout assay that uses HepaRG, a human liver cell line, with measurements taken at 48 hours after chemical dosing on a 96-well plate.LTEA_HepaRG_LIPC is one of 102 assay component(s) measured in the LTEA HepaRG cell culture assay. It is a marker of Steatosis.Data from the assay component LTEA_HepaRG_LIPC was analyzed into 1 endpoint. This assay endpoint, LTEA_HepaRG_LIPC, was analyzed with bidirectional fitting relative to DMSO as the negative control and baseline of activity. Using a type of inducible reporter, measures of mRNA induction for gain or loss-of-signal activity can be used to understand regulation of transcription factor activity. To generalize the intended target to other relatable targets, this assay endpoint is annotated to the esterase intended target family, where the subfamily is lipase.
A total of 1060 chemcials from the ToxCast library were tested in eight-point concentration-response experiments. Cell culture and cytotoxicity assays were conducted at Thermo Fisher Scientific's Custom Services facility (Madison, WI). A single lot of human HepaRG cells (Thermo Fisher Scientific, Frederick, MD) was used for the cell culture experiments. 96-well format collagen type I coated plates of human HepaRG cells were prepared using established methods. Briefly, cryopreserved HepaRG cells were thawed, plated at a density of approximately 100,000 cells/well in HepaRG Thaw, Plate, and General Purpose media (HPRG770, Thermo Fisher Scientific), and incubated for 48 hours. 0.5% DMSO was selected as vehicle control to balance the requisite need of DMSO in HepaRG cultures to maintain differentiation (for example, baseline metabolism, proportions of hepatocytes vs. cholangiocytes), while enabling further hepatic receptor pathway activation (for example, PXR and CAR) in response to chemical exposure. 48 hours after plating, the culture medium was replaced with HepaRG Serum-Free Incudtion Media. Cells were exposed to each test chemical in duplicate and maintained in CO2 incubators for another 48 hours. Chemical plates were thawed to room temperature and 200x concentrations of treatment groups were prepared. 8-point conentration-reponse curves were made with the highest exposure at 100 uM, followed by half-log dilutions, all in 0.5% DMSO. Each test plate contained variouse controls, induction positive controls (1mM phenobarbital), cytotoxicity positive controls ([…] aflatoxin B1), vehicle controls (0.5% DMSO), and total lysis controls (0.5% DMSO). Cell morphology images were taken using an Essen IncuCyte FLR automated microscope, with six 96-well plates imaged in about 24 minutes. Images were captured and exported and JPEG files. Spent culture media was transfered to black-well plates for the LDH assay, and remaining media was sorted at -80 C for later use. Cells were treated with RLT buffer and frozen until shipped for gene expression analysis. Total RNA was isolated from the cell suspension in 75 uL of Buffer RLT (Qiagen, Germantown, MD 20874) by Quintiles/Expression Analysis (Durham, NC) using a custom isolation procedure. Total RNA from each plate well was transferred to a preamplification plate. Fluidigm's 96.96 Dynamic ArrayTM (Fluidigm, Amsterdam, the Netherlands) technology was used for gene expression analyses by quantitative reverse transcription polymerase chain reaction (qRT-PCR, performed by Quintiles/Expression Analysis, Durham, NC)89. Standard TaqManTM Assays (Applied Biosystems/ThermoFisher Scientific, Foster City, CA) were used to assess the expression of 93 genes selected based on their selectivity and sensitivity to important hepatic receptors known to be modulated by environmental chemicals; importance in human hepatocyte functionality; and hepatotoxicity. […]

Row | Compound | AC50 | outcome
1 | O=C(O)C(F)(F)C(F)(F)C(F)(F)C(F)(F)C(F)(F)C(F)(F)C(F)(F)C(F)(F)F | 94.5 µM (active) | –
2 | O=C(O)C(F)(F)C(F)(F)C(F)(F)C(F)(F)C(F)(F)F | – | inactive
3 | CCOC(=O)C(O)(c1ccc(Cl)cc1)c1ccc(Cl)cc1 | – | inactive
4 | O=C(NC(=O)c1cc(F)c(F)cc1Cl)Nc1cc(F)ccc1N1CCC(C(=O)O)CC1 | – | inactive
5 | ClC(Cl)=C(c1ccc(Cl)cc1)c1ccc(Cl)cc1 | – | inactive
6 | Cc1ccccc1[N+](=O)[O-] | – | inactive
7 | O=NN(c1ccccc1)c1ccccc1 | – | inactive
8 | CCCCCCCCCc1ccc(O)cc1 | – | inactive
9 | CCNc1nc(NC(C)C)nc(SC)n1 | 61.1 µM (active) | –
10 | CC(C)C(=O)OCC(C)(C)C(OC(=O)C(C)C)C(C)C (stereo not given) | – | inactive
11 | ClC1=C(Cl)[C@]2(Cl)[C@@H]3[C@@H]4C[C@@H]([C@H]5O[C@@H]45)[C@@H]3[C@@]1(Cl)C2(Cl)Cl | – | inactive
12 | Clc1ccc(Cl)cc1 | – | inactive
13 | Oc1ccc(C(c2ccc(O)cc2)(C(F)(F)F)C(F)(F)F)cc1 | – | inactive
14 | Cc1ccccc1O | – | inactive
15 | C=CC(=O)NCNC(=O)C=C | – | inactive
16 | CN(C)c1nc(=O)n(C2CCCCC2)c(=O)n1C | 12 µM (active) | –
17 | Cc1ccc(O)c(C)c1 | – | inactive
18 | CCC(C)(c1ccc(O)cc1)c1ccc(O)cc1 | – | inactive
19 | CCCN(CCC)N=O | – | inactive
20 | C1CC2OC2CC1C1CO1 (stereo not given) | – | inactive

Row | Compound | AC50 | outcome
21 | O=S(=O)(O)C(F)(F)C(F)(F)C(F)(F)C(F)(F)F | – | inactive
22 | COS(=O)(=O)OC | – | inactive
23 | c1cc2ccc3cccc4ccc(c1)c2c34 | – | inactive
24 | CCOCCOC(C)=O | – | inactive
25 | Cc1cc2c3c(c1)C(c1ccccc1)=N[C@@H](NC(=O)c1ccncc1)C(=O)N3CC2 | 34.9 µM (active) | –
26 | CCSC(=O)N(CC)C1CCCCC1 | – | inactive
27 | CN(C)CCO | – | inactive
28 | CCC(=O)O[C@H]1CC[C@H]2[C@@H]3CCC4=CC(=O)CC[C@]4(C)[C@H]3CC[C@]12C | – | inactive
29 | Clc1ccc(C(Cl)(Cl)Cl)cc1 | – | inactive
30 | Clc1ccc(C(c2ccccc2Cl)C(Cl)(Cl)Cl)cc1 (stereo not given) | 84.4 µM (active) | –
31 | O=C(N[C@H]1CN2CCC1CC2)c1cc2ccoc2cn1 | – | inactive
32 | CCC(C)c1cc([N+](=O)[O-])cc([N+](=O)[O-])c1O (stereo not given) | 1.83 µM (active) | –
33 | C=CC(N)=O | – | inactive
34 | Cc1ccccc1CO[C@@H]1C[C@@]2(C(C)C)CC[C@]1(C)O2 | – | inactive
35 | Oc1c(Cl)c(Cl)c(Cl)c(Cl)c1Cl | 4.24 µM (active) | –
36 | CCCCCCOC(=O)c1ccccc1C(=O)OCCCCCC | – | inactive
37 | Cc1cc(-c2ccc(N)c(C)c2)ccc1N | – | inactive
38 | CCC(C)(CC)c1cc(NC(=O)c2c(OC)cccc2OC)on1 | – | inactive
39 | Nc1ccc(-c2ccc(N)cc2)cc1 | – | inactive
40 | ClC1=C(Cl)[C@]2(Cl)[C@@H]3[C@@H](Cl)[C@H]4O[C@H]4[C@@H]3C1(Cl)C2(Cl)Cl | – | inactive
